Source: PubChem BioAssay AID588332 (National Center for Advancing Translational Sciences (NCATS), 2011)
Unmarked numbers belong to inactive results. Calls come from the whole dose curve; as a rule, active = well fitted curve in the direction sought with a large enough effect; inactive = no such curve, though single readings can be large or run the other way.

Target: ATP-dependent 6-phosphofructokinase (Geobacillus stearothermophilus) (UniProt P00512)
Assay: Confirmatory Assay to Find Inhibitors of T. brucei phosphofructokinase: Counter Screen against Bacillus PFK
Conditions: B. stearothermophilus PFK, ADP-Glo luminescence, 45 min; series mostly up to 57.5 µM; inhibition: at the top concentration
Description: Various species of the protozoan family Trypanosomatidae are responsible for a range of serious human diseases in tropical and subtropical areas of the world. […] Many of the disorders caused by trypanosomatids are fatal if left untreated, but most currently used drugs are inefficient and toxic. […] Oxidative metabolism involving the mitochondrial tricarboxylic acid cycle and oxidative phosphorylation are repressed in these parasites, and recent RNA interference (RNAi) experiments have shown that even partial depletion of certain individual glycolytic enzymes can lead to the death of cultured parasites. One such glycolytic enzyme, phosphofructokinase (PFK), catalyzes the formation of fructose-1,6-bisphosphate (F1,6BP) and ADP from fructose-6-phosphate (F6P) and ATP, and in many metabolic circumstances makes an important contribution to the control of flux through the glycolytic pathway. As a specific glycolytic target, PFK is particularly attractive as it catalyzes the first irreversible step in glycolysis, and structural and kinetic studies have shown very substantial and essential differences from corresponding host enzymes, allowing for the discovery of parasite-selective inhibitors. A luminescent biochemical assay was performed that used luciferase-based nucleotide detection (ADP-Glo, Promega) to examine the effect of identified actives against a bacterial isoform of PFK, namely Bacillus stearothermophilus, for target specificity. The assay is identical in concept to the T. brucei PFK qHTS assay, but instead uses the B. stearothermophilus isoform of PFK (Sigma, St. Louis, MO) and ATP/F6P at bacterial isoform-specific Km concentrations. NIH Chemical Genomics Center [NCGC] NIH Molecular Libraries Probe Centers Network [MLPCN] MLPCN Grant: MH092153-01 Assay Submitter (PI): Malcom Walkinshaw, University of Edinburgh
Substrate buffer was dispensed into white, solid 1536-well plates at 3 uL/well in 0.1M triethanolamine (TEA) buffer, pH 8.0, containing final concentrations of 5 mM MgCl2, 0.01% Tween20, 0.6 mM fructose-6-phosphate (F6P) and 0.1 mM ATP. Then, 23 nl of compounds or DMSO were delivered to each well using a pin tool. One uL of B. stearothermophilus PFK (0.1 M TEA, 0.01% Tween20, 0.1% bovine serum albumin (BSA) and 10 nM PFK, final concentrations) was then dispensed, and plates were incubated at room temperature for 45 min. The luminescent detection reagent, ADP-Glo (Promega), was then added in two steps: the first reagent, ADP-Glo (which converts remaining uncatalyzed ATP), was added at 2.5 uL/well and incubated for ten minutes at room temperature, and the second component, Kinase Detection reagent (which converts ADP to ATP as a substrate for luciferase-based luminescence), was added immediately after at 5uL/well, followed by one final ten minute room temperature incubation. The plates were measured on a ViewLux plate reader for luminescent signal using a clear filter with a one second exposure. The %Activity was determined from the corrected luminescence values. 1x (1.25nM) and 0x PFK enzyme controls (untreated) were included to normalize %Activity of identified inhibitors; 0x enzyme values corresponded to 100%Activity (full inhibition), while 1x PFK enzyme values were used to normalize 0% Activity (no inhibition).

| SMILES | inhibition |
| --- | --- |
| Cc1cc(NS(=O)(=O)c2ccc(NC(=O)Cc3ccc(Cl)c(F)c3)cc2)no1 | 7.83% |
| Cc1cc(NS(=O)(=O)c2ccc(NC(=O)CCc3ccc(Cl)c(Cl)c3)cc2)no1 | 7.06% |
| O=C(Cc1ccc(Cl)c(Cl)c1)Nc1ccc(S(=O)(=O)Nc2cccc(O)c2)cc1 | 5.79% |
| O=C(Cc1ccc(Cl)c(Cl)c1)Nc1ccc(S(=O)(=O)Nc2ccccc2)cc1 | 9.48% |
| Cc1cc(NS(=O)(=O)C2CCN(C(=O)Cc3ccc(Cl)c(Cl)c3)CC2)no1 | 5.05% |
| Cc1cc(N[S+](=O)([O-])c2ccc3cc(NC(=O)Cc4ccc(Cl)c(Cl)c4)ccc3c2)no1 | 1.3% |
| Cc1cc(NS(=O)(=O)c2ccc(NC(=O)Cc3ccc(Cl)cc3Cl)cc2)no1 | 7.84% |
| Cc1cc(NS(=O)(=O)Cc2ccc(NC(=O)Cc3ccc(Cl)c(Cl)c3)cc2)no1 | 12.5% |
| Cc1cc(N(C)S(=O)(=O)c2ccc(NC(=O)Cc3ccc(Cl)c(Cl)c3)cc2)no1 | 7.13% |
| Cc1cc(NS(=O)(=O)CCNC(=O)Cc2ccc(Cl)c(Cl)c2)no1 | 6.94% |
| Cc1cc(NS(=O)(=O)c2ccc(N(C)C(=O)Cc3ccc(Cl)c(Cl)c3)cc2)no1 | 2.87% |
| Cc1cc(NS(=O)(=O)c2ccc(NC(=O)Cc3ccc4ccccc4c3)cc2)no1 | 5.31% |
| CCOC(=O)c1cccc(NS(=O)(=O)c2ccc(NC(=O)Cc3ccc(Cl)c(Cl)c3)cc2)c1 | 11.7% |
| Cc1cc(NC(=O)c2csc(NC(=O)Cc3ccc(Cl)c(Cl)c3)n2)no1 | 10.4% |
| Cc1cc(NS(=O)(=O)c2ccc(NC(=O)Cc3ccc(Cl)c(Cl)c3)cc2)on1 | 11.4% |
| Cc1cc(NS(=O)(=O)c2cccc(NC(=O)Cc3ccc(Cl)c(Cl)c3)c2)no1 | 6.88% |
| Cc1cc(NS(=O)(=O)c2ccc(NC(=O)c3ccc(Cl)c(Cl)c3)cc2)no1 | 4.5% |
| Cc1cc(NS(=O)(=O)c2ccc(NC(=O)C(C)(C)c3ccc(Cl)c(Cl)c3)cc2)no1 | 8.27% |
| COc1ccc(CC(=O)Nc2ccc(S(=O)(=O)Nc3cc(C)on3)cc2)cc1OC | 8.18% |
| Cc1cc(NS(=O)(=O)c2ccc(C(=O)NCc3ccc(Cl)c(Cl)c3)cc2)no1 | 12.6% |

| SMILES | inhibition |
| --- | --- |
| COc1ccc(CC(=O)Nc2ccc(S(=O)(=O)Nc3cc(C)on3)cc2)cc1C | 5.25% |
| Cc1cc(N[S+](=O)([O-])c2ccc(NC(=O)Cc3ccc(Cl)nc3)cc2)no1 | 7.09% |
| Cc1cc(NS(=O)(=O)c2ccc(NC(=O)Cc3ccc(C)c(C)c3)cc2)no1 | 1.26% |
| Cc1cc(NS(=O)(=O)c2ccc(NCCc3ccc(Cl)c(Cl)c3)cc2)no1 | 6.15% |
| Cc1cc(NS(=O)(=O)c2ccc(NC(=O)Cc3ccccc3)cc2)no1 | 1.27% |
| O=C(Cc1ccc(Cl)c(Cl)c1)Nc1ccc(S(=O)(=O)Nc2ccon2)cc1 | 7.77% |
| O=C(Cc1ccc(Cl)c(Cl)c1)Nc1ccc(S(=O)(=O)Nc2cncnc2)cc1 | 8.9% |
| Cc1cc(NS(=O)(=O)c2ccc(NC(=O)Cc3ccc(Cl)c(C(F)(F)F)c3)cc2)no1 | 6.45% |
| Cc1cc(NS(=O)(=O)c2ccc(NC(=O)Cc3ccc(Cl)cc3)cc2)no1 | 7.74% |
| Cc1cc(NS(=O)(=O)c2ccc(NS(=O)(=O)Cc3ccc(Cl)c(Cl)c3)cc2)no1 | 10.1% |
| Cc1cc(NS(=O)(=O)c2ccc(NC(=O)Cc3ccc(Cl)c(Cl)c3)cc2)no1 | -2.25% |
| Cc1cc(NS(=O)(=O)c2ccc(NC(=O)Cc3cccc(Cl)c3)cc2)no1 | 5.01% |
| O=C(Cc1ccc(Cl)c(Cl)c1)Nc1ccc(S(=O)(=O)Nc2ccn[nH]2)cc1 | 12.7% |
| O=C(Cc1ccc(Cl)c(Cl)c1)Nc1ccc(S(=O)(=O)O)cc1 | 13.4% |
| O=C(Cc1ccc(Cl)c(Cl)c1)Nc1ccc(S(=O)(=O)Nc2cccc(C(=O)O)c2)cc1 | 11.7% |
| O=C(Cc1ccc(Cl)c(Cl)c1)Nc1ccc(S(=O)(=O)Nc2ccc(C(=O)O)cc2)cc1 | 3.89% |
| Cc1cc(NS(=O)(=O)c2ccc(NC(=O)Cc3ccc(C)c(F)c3)cc2)no1 | 7.42% |
| Cc1cc(NC(=O)c2ccc(NC(=O)Cc3ccc(Cl)c(Cl)c3)cc2)no1 | 9.14% |
| CN(C)c1cccc(NS(=O)(=O)c2ccc(NC(=O)Cc3ccc(Cl)c(Cl)c3)cc2)c1 | 10% |
| Cc1cc(NS(=O)(=O)c2ccc(NC(=O)Cc3ccc(Cl)c(Cl)c3)cc2)n(C)n1 | 9.44% |
